Compound in this assay: CCc1cnn2c(NCc3ccc[n+]([O-])c3)cc(N3CCCC[C@H]3CCO)nc12 [dinaciclib]
Kind of assay: cell viability remaining relative to DMSO control; higher = less cytotoxic (more viable cells). The note with it: 100 nM; 24 h. The essentials:
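Solid tumour cell lines from commercial cell banks were exposed to 100 nM of the test compound for 24 hr, with final DMSO ≤0.2%. Viability was read as ATP luminescence with the CellTiter-Glo assay, following the manufacturer's instructions. Remaining viability is the ratio of light units in treated wells to DMSO-treated control wells, expressed as % of DMSO control. Values are means of 2–6 plates with triplicate wells per plate.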
Turning to MDAMB453, the cell viability remaining was determined as 65.4%.

In the case of OVCAR8, the cell viability remaining came out at 104%.

On to SKMEL1, for which the cell viability remaining was found to be 68.9%.

Consider SW837, for which the cell viability remaining turned out to be 79.8%.

On to SKNAS, for which the cell viability remaining came out at 35%.

With KURAMOCHI, the cell viability remaining is 121%.

Turning to MDAMB231, the cell viability remaining amounted to 57.6%.

As to FADU, the cell viability remaining worked out at 31.8%.

For the target SKNFI, the cell viability remaining amounted to 24.1%.

For the target 2313287, the cell viability remaining was determined as 65.6%.

In the case of MFE296, the cell viability remaining was 47.4%.

As for LOVO, the cell viability remaining stood at 88.9%.

In the case of CORL105, the cell viability remaining was found to be 49%.

H441: the cell viability remaining came to 73.4%.

Turning to A101D, the cell viability remaining worked out at 33.9%.

Consider H1793, for which the cell viability remaining came out at 91.3%.

On to SH4, for which the cell viability remaining turned out to be 64.5%.

HS578T: the cell viability remaining was found to be 69.3%.

As for BT549, the cell viability remaining worked out at 51.3%.

Turning to SNU1, the cell viability remaining is 50.8%.

Turning to SNU5, the cell viability remaining amounted to 69.5%.

On to SKBR3, for which the cell viability remaining is 51.1%.

Consider SNU423, for which the cell viability remaining was 36.7%.

Consider H1944, for which the cell viability remaining was determined as 76.9%.

As to SCC4, the cell viability remaining amounted to 66.5%.

For CAMA1, the cell viability remaining turned out to be 51.8%.

As for SKMES1, the cell viability remaining came to 53.9%.

For NCI-H322, the cell viability remaining turned out to be 69.1%.

In the case of HOS, the cell viability remaining turned out to be 36.2%.

On to CALU1, for which the cell viability remaining came out at 78.1%.

For the target COLO201, the cell viability remaining stood at 67.8%.

As for COV318, the cell viability remaining was determined as 79.8%.

For the target TOV21G, the cell viability remaining is 66.7%.

Consider BXPC3, for which the cell viability remaining worked out at 29.4%.

For the origin of these results see the supplement of paper PMC4188521.
